Results taken from PubChem BioAssay AID1907 (The Scripps Research Institute Molecular Screening Center, 2009).
The whole screen tested about 1,900 compounds, of which about 1,200 (63%) were called active. So high a share suggests a set chosen from earlier hits. These entries were drawn from the full list. Unmarked numbers belong to inactive results. Cut-off read from the data, not from the text of the source: active = inhibition above about 22%; inactive = the rest.

Test: cytotoxic compounds in IEC-6 epithelial cells, confirmation, cytotoxicity control, cell-based, luminescence (AID 1907);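 note: 0% = vehicle and 100% = reference cytotoxic drug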
Conditions: IEC-6 rat intestinal epithelial viability, at 5 µM, hits give high values

Compound	inhibition
COc1cccc(C(=O)Nc2ccc(N3CCCC3)cc2)c1	43.2% (active)
Cc1cc(C)n2nc(CNS(=O)(=O)c3c(F)c(F)c(F)c(F)c3F)nc2n1	13%
CCOc1ncccc1C(=O)NCCc1ccc(OC)cc1	12.2%
Cc1cccc(/C=N/NC(=O)CNc2cccc3ccccc23)n1	26.7% (active)
CCOc1ccccc1N1CCN(C(=O)c2ccc3[nH]c(C)c(C)c3c2)CC1	29% (active)
O=C(Nn1cc(C(=O)N2CCN(c3ccccc3F)CC2)c2ccccc2c1=O)c1cnccn1	-3.18%
CC(C)OC(=O)CN1C(=O)C(=O)c2ccccc21	9.06%
CNC[C@H](CC1CCCCC1)NC[C@H](NCCC1CCCC1)[C@H](C)O	56.1% (active)
Cc1cccc(NS(=O)(=O)c2ccc(-c3cnc(C4CC4)o3)cc2)c1	53% (active)
O=C(CN1C(=O)C2C3C=CC(C3)C2C1=O)Nc1nc(-c2ccccn2)cs1 (configuration not stated)	19.4%
Cc1onc(NC(=O)c2ccc([N+](=O)[O-])o2)c1Br	-1.42%
CCOC(=O)CSC1=C(C#N)C(c2sccc2C)CC(=O)N1 (configuration not stated)	51.2% (active)
Cc1ccc(-n2c(SCC(=O)Nc3ncc(Cl)cc3Cl)nc3ccccc32)cc1	44.1% (active)
COc1ccc(C)cc1Nc1nc(C)nc2c1oc1ccccc12	22.4% (active)
CC1CCCCN1S(=O)(=O)c1ccc(C(=O)Nc2nnc(-c3cccs3)o2)cc1 (configuration not stated)	18.5%
O=S(=O)(c1ccc(Br)cc1)N1CCC(c2nc3ccccc3[nH]2)CC1	27.5% (active)
COc1ccc2c(c1OC)C(=O)OC2Nc1nc(-c2ccccc2)cs1 (configuration not stated)	25% (active)
CCCOC(=O)c1[nH]c2c(c1C)C(=O)CC(c1cccs1)C2 (configuration not stated)	57.1% (active)
COC(=O)Nc1nc2ccc(Sc3ccccc3)cc2[nH]1	53.4% (active)
Cc1nn2c(NCCN(C)C)c3c(nc2c1-c1ccccc1)CCC3	-0.91%
CCOC(=O)C1=C(N)N2C(=O)C(C)SC2=C(C(=O)OCC)C1c1cc(OC)c(OC)c(OC)c1 (configuration not stated)	-3.21%
COc1ccccc1NC(=O)c1ccc(C)s1	5.92%

Compound	inhibition
CCN1/C(=C/c2ccc3ccc(C)cc3[n+]2CC)Sc2ccccc21	39.8% (active)
CCCCCCCCn1c2c(c(=N)c3c1CCC3)CCCC2	49.4% (active)
Cc1ccc(Nc2nc(N3CCOCC3)nc(N3CCOCC3)n2)cc1Cl	63.1% (active)
COc1ccc(C2=NOC(C(=O)NCc3ccco3)C2)cc1OC (configuration not stated)	39.3% (active)
Cc1ccc(CS(=O)(=O)c2ncc(Cl)c(C(=O)Nc3nnc(C)s3)n2)cc1	23.3% (active)
C/C(=N\NC(=O)c1ccoc1C)c1ccccc1O	31.9% (active)
O=c1cc(-c2ccccc2)[nH]c2cc(F)ccc12	53.6% (active)
CCN(CC)c1ccc(NC(=O)c2ccc(Cl)nc2)cc1	38% (active)
Cc1cccc(CS(=O)(=O)c2ncc(Cl)c(C(=O)Nc3ccc(F)cc3)n2)c1	22.5% (active)
CCCOc1ccccc1C1CC(=O)Nc2cc3c(cc21)OCO3 (configuration not stated)	56.8% (active)
CCOC(=O)/C=C/C(=O)OCC(=O)NC(c1ccccc1)c1ccccc1	43.9% (active)
Cc1cc(C(=O)OCC(=O)NCc2ccco2)c(C)n1-c1ccccc1	55.2% (active)
CC(=O)c1ccc(Oc2cc(C)nc(-n3nc(C)cc3C)n2)cc1	49.9% (active)
Nc1c(C(=O)NCc2ccccc2)nnn1Cc1cccc(Cl)c1	22.8% (active)
CCCC1=Nc2cc(C(=O)NCc3ccco3)ccc2Sc2ccccc21	58.2% (active)
CC(C)OCCCNc1ncnc2c1[nH]c1ccc(F)cc12	34.4% (active)
CCN1/C(=C\c2ccc3ccccc3[n+]2CC)Sc2cc(C)ccc21	39.4% (active)
Cn1nccc1C(=O)NC1CCCc2c1cnn2-c1ccccc1F (configuration not stated)	7.23%
COc1ccc(Nc2cc(C)nc(-n3nc(C)cc3C)n2)cc1	54.9% (active)
COc1ccc(CNS(=O)(=O)c2cc(-c3cc(C)no3)ccc2C(C)C)cc1	51.7% (active)
O=C(NCCOc1cccnc1)c1ccc(OC2CCN(Cc3ccccn3)CC2)cc1	99.6% (active)
CCOc1cccc(-n2nnnc2-c2ccc(OC)cc2)c1	39.2% (active)

Compound	inhibition
CC(C)c1cc(C(=O)N/N=C/C(Br)=C/c2ccccc2)n[nH]1	42.1% (active)
COc1ccccc1N(CC(=O)N/N=C(\C)c1ccccc1O)S(=O)(=O)c1ccc(C)cc1	10.4%
CCOc1cc(/C=C/c2nc3ccccc3c(=O)[nH]2)cc(Br)c1OC	50.8% (active)
CCn1c(C)nc2c1C(=O)c1ccccc1C2=O	10.1%
COc1ccc(Nc2cc(=O)oc3ccccc23)cc1	49.1% (active)
C=CCC1(CC=C)CCCN1C(=O)c1cc(COc2ccc(-n3cncn3)cc2)on1	8.6%
Cc1cccc(NC(=O)c2nc(S(=O)(=O)Cc3ccccc3)ncc2Cl)c1	12.9%
O=[N+]([O-])c1ccccc1S(=O)(=O)Nc1cccc2cccnc12	48.3% (active)
Cc1cccc(-n2ncc(Cl)c(Cl)c2=O)c1	27.2% (active)
CCOc1cc(C(=O)N2CCc3cc(OC)c(OC)cc3C2)ccc1OC(F)F	60.2% (active)
COc1cc(NS(=O)(=O)c2ccc3ccccc3c2)c2ncccc2c1	63.1% (active)
Cc1cccc(NC(=O)c2ccc([N+](=O)[O-])o2)c1	20%
CCOc1c(Nc2cccc(Cl)c2)c(=O)c1=O	-1.97%
COc1ccc(CS(=O)/C(Cl)=C(/Cl)C(=O)Nc2ccc(OC)nc2)cc1 (configuration not stated)	73.2% (active)
CCOc1ccccc1NC(=O)Cn1nnc(C(=O)NCc2cccs2)c1N	56.9% (active)
CC(C)(C)Nc1nc(-c2ccccn2)nc2ccccc12	-6.6%
CCCCNc1nc2c(c(=O)n(C)c(=O)n2C)n1Cc1cccc(OC)c1	19.3%
O=C(Nc1ccccc1Cl)/C(Cl)=C(\Cl)S(=O)c1ccccc1 (configuration not stated)	78.4% (active)
COc1cccc2sc(N(CCCN(C)C)C(=O)CCS(=O)(=O)c3ccccc3)nc12	7.79%
CC[C@H]1CN2CCc3cc(OC)c(OC)cc3[C@@H]2C[C@@H]1C[C@H]1NCCc2cc(OC)c(OC)cc21	97.2% (active)
CSc1nc(N(C)NC(=O)c2cccc(C)c2)c2ccccc2n1	76.1% (active)
CSc1nnc(NC(=O)c2nc(S(=O)(=O)Cc3ccc(C)cc3)ncc2Cl)s1	14.9%

Compound	inhibition
Oc1cccc(/C=N/Nc2ccc(Cl)nn2)c1O	2.22%
Cc1ccc(/C=N/NC(=O)COc2ccccc2-c2ccccc2)cc1	72.2% (active)
Cc1ccc(S(=O)(=O)C2(S(=O)(=O)c3ccc(C)cc3)CCCC2)cc1	23.1% (active)
Cn1nccc1C(=O)NC1CCCc2c1cnn2-c1ccc(F)cc1F (configuration not stated)	23.2% (active)
COc1ccc(NC(=O)/C(Cl)=C(/Cl)S(=O)Cc2ccc(C)cc2)cn1 (configuration not stated)	89% (active)
CCCOn1c(-n2nc(C)cc2C)nc2ccccc2c1=O	-7.58%
CC(=O)NC1=NN(C(C)=O)C(C)(c2ccc(Cl)s2)S1 (configuration not stated)	41.6% (active)
C[C@@H]1C[C@@H]2O[C@H]2/C=C\C=C\C(=O)Cc2c(Cl)c(O)cc(O)c2C(=O)O1	38.8% (active)
Cn1cccc1/C=N/NC(=O)CNc1cccc2ccccc12	36.1% (active)
CC[n+]1cc(C)ccc1/C=C/c1ccc(N(C)C)cc1	19.6%
C/C(=N\NC(=O)c1ccccc1F)c1ccccn1	67.3% (active)
Cc1ccc(-c2csc(NC3OC(=O)c4ccccc43)n2)cc1 (configuration not stated)	28.3% (active)
O=C1C(=O)N(CC2COc3ccccc3O2)c2ccccc21 (configuration not stated)	-2.39%
Cc1nc(Nc2ccc3c(c2)OCCO3)c2nnn(Cc3ccccc3Cl)c2n1	11.1%
CSc1nnc2ccc(-c3ccc(C)cc3)nn12	25% (active)
COc1ccccc1C1C2=C(COC2=O)Nc2cc3c(cc21)OCO3 (configuration not stated)	62.6% (active)
COc1ccc(Nc2oc(-c3ccccc3Cl)nc2C#N)cc1	58.2% (active)
O=C(NC(Nc1nc2ccc([N+](=O)[O-])cc2s1)(C(F)(F)F)C(F)(F)F)c1ccccc1	97.9% (active)
CCOC(=O)c1c(C)[nH]c2c1-c1ccccc1C(=O)C2=O	100% (active)
COc1ccccc1N1CCN(C(=O)c2cc(=O)c3cc(C)cc(C)c3o2)CC1	60% (active)
COc1cccc(C(=O)Nc2ccc(N3CCN(C(=O)c4ccco4)CC3)cc2)c1	23.9% (active)
